Assay results: PubChem BioAssay (EPA / NIEHS)
Active and inactive are the calls of the source. The calls were made as follows: active = hit-call score of the fitted dose curve at least 0.9, where 1 is the maximum; inactive = score below 0.9.

The compounds below were run on sulfotransferase 2A1 (SULT2A1), SULT2A1 (gene 6822) (assay: LTEA_HepaRG_SULT2A1: Life Technologies and Expression Analysis (LTEA) Assay for sulfotransferase 2A1 (SULT2A1) using HepaRG (AID 2283531)). Settings: mRNA level, 48 h; actives raise or lower the signal.
Experimental: LTEA_HepaRG is a cell based, multiplexed-readout assay that uses HepaRG, a human liver cell line, with measurements taken at 48 hours after chemical dosing on a 96-well plate.LTEA_HepaRG_SULT2A1 is one of 102 assay component(s) measured in the LTEA HepaRG cell culture assay. It is a marker of NR mediated transport.Data from the assay component LTEA_HepaRG_SULT2A1 was analyzed into 1 endpoint. This assay endpoint, LTEA_HepaRG_SULT2A1, was analyzed with bidirectional fitting relative to DMSO as the negative control and baseline of activity. Using a type of inducible reporter, measures of mRNA induction for gain or loss-of-signal activity can be used to understand regulation of transcription factor activity. To generalize the intended target to other relatable targets, this assay endpoint is annotated to the transferase intended target family, where the subfamily is sulfotransferase.
A total of 1060 chemcials from the ToxCast library were tested in eight-point concentration-response experiments. Cell culture and cytotoxicity assays were conducted at Thermo Fisher Scientific's Custom Services facility (Madison, WI). A single lot of human HepaRG cells (Thermo Fisher Scientific, Frederick, MD) was used for the cell culture experiments. 96-well format collagen type I coated plates of human HepaRG cells were prepared using established methods. Briefly, cryopreserved HepaRG cells were thawed, plated at a density of approximately 100,000 cells/well in HepaRG Thaw, Plate, and General Purpose media (HPRG770, Thermo Fisher Scientific), and incubated for 48 hours. 0.5% DMSO was selected as vehicle control to balance the requisite need of DMSO in HepaRG cultures to maintain differentiation (for example, baseline metabolism, proportions of hepatocytes vs. cholangiocytes), while enabling further hepatic receptor pathway activation (for example, PXR and CAR) in response to chemical exposure. 48 hours after plating, the culture medium was replaced with HepaRG Serum-Free Incudtion Media. Cells were exposed to each test chemical in duplicate and maintained in CO2 incubators for another 48 hours. Chemical plates were thawed to room temperature and 200x concentrations of treatment groups were prepared. 8-point conentration-reponse curves were made with the highest exposure at 100 uM, followed by half-log dilutions, all in 0.5% DMSO. Each test plate contained variouse controls, induction positive controls (1mM phenobarbital), cytotoxicity positive controls ([…] aflatoxin B1), vehicle controls (0.5% DMSO), and total lysis controls (0.5% DMSO). Cell morphology images were taken using an Essen IncuCyte FLR automated microscope, with six 96-well plates imaged in about 24 minutes. Images were captured and exported and JPEG files. Spent culture media was transfered to black-well plates for the LDH assay, and remaining media was sorted at -80 C for later use. Cells were treated with RLT buffer and frozen until shipped for gene expression analysis. Total RNA was isolated from the cell suspension in 75 uL of Buffer RLT (Qiagen, Germantown, MD 20874) by Quintiles/Expression Analysis (Durham, NC) using a custom isolation procedure. Total RNA from each plate well was transferred to a preamplification plate. Fluidigm's 96.96 Dynamic ArrayTM (Fluidigm, Amsterdam, the Netherlands) technology was used for gene expression analyses by quantitative reverse transcription polymerase chain reaction (qRT-PCR, performed by Quintiles/Expression Analysis, Durham, NC)89. Standard TaqManTM Assays (Applied Biosystems/ThermoFisher Scientific, Foster City, CA) were used to assess the expression of 93 genes selected based on their selectivity and sensitivity to important hepatic receptors known to be modulated by environmental chemicals; importance in human hepatocyte functionality; and hepatotoxicity. […]

| SMILES | outcome |
| --- | --- |
| CCCCCCCc1ccc(O)cc1 | inactive |
| c1nc[nH]n1 | inactive |
| Nc1ccc2ccccc2c1 | inactive |
| O=[N+]([O-])c1ccc(Cl)c(Cl)c1 | inactive |
| CCOc1ccc(C(C)(C)COCc2cccc(Oc3ccccc3)c2)cc1 | inactive |
| O=C(O)C(Cl)Cl | inactive |
| CCC(C)(C)c1ccc(O)cc1 | inactive |
| OCC1CO1 (stereo not given) | inactive |
| ClC1=C(Cl)C2(Cl)C3C(Cl)C(Cl)CC3C1(Cl)C2(Cl)Cl (stereo not given) | inactive |
| COCCOCCO | inactive |
| CN(C)C(=O)Cl | inactive |
| [N-]=[N+]=[N-] | inactive |
| c1ccc2c(c1)Nc1ccccc1S2 | inactive |
| CCOP(=S)(OCC)SCSCC | inactive |
| Cc1ccc(O)cc1C | inactive |
| CC(Cl)(Cl)C(=O)O | inactive |
| CCOS(=O)(=O)OCC | inactive |
| O=P1(N(CCCl)CCCl)NCCCO1 (stereo not given) | inactive |
| CC(C)(C)c1ccc(O)cc1 | inactive |
| ClC(Cl)(Cl)c1ccccc1 | inactive |

| SMILES | outcome |
| --- | --- |
| CCCCc1ccccc1 | inactive |
| CCOC(=O)c1ccccc1C(=O)OCC | inactive |
| O=[N+]([O-])c1ccccc1 | inactive |
| c1ccc(OP(Oc2ccccc2)Oc2ccccc2)cc1 | inactive |
| CCCCN(CCCC)N=O | inactive |
| CCCCN(CCCC)SN(C)C(=O)Oc1cccc2c1OC(C)(C)C2 | inactive |
| CC(Cc1ccc(OCC(=O)O)cc1)NCC(O)c1csc(C(F)(F)F)n1 (stereo not given) | inactive |
| c1cc2c3c(cccc3c1)CC2 | inactive |
| CSC(C)(C)C=NO | inactive |
| O=P(Oc1ccccc1)(Oc1ccccc1)Oc1ccccc1 | inactive |
| CC(C)(C)OOC(C)(C)C | inactive |
| CCCN(CCC)c1c([N+](=O)[O-])cc(C(C)C)cc1[N+](=O)[O-] | inactive |
| CCC1(c2ccccc2)C(=O)N=C(O)NC1=O (stereo not given) | inactive |
| Nc1ccc(Cl)cc1 | inactive |
| O=C(O)C1C(C(=O)O)C2(Cl)C(Cl)=C(Cl)C1(Cl)C2(Cl)Cl (stereo not given) | inactive |
| CCOP(=S)(Oc1ccc([N+](=O)[O-])cc1)c1ccccc1 (stereo not given) | inactive |
| ClC(Cl)c1ccccc1 | inactive |
| CCN(CC)c1ccccc1 | inactive |
| CCNc1nc(Cl)nc(NC(C)(C)C)n1 | inactive |
| Cc1ccc(N)cc1N | inactive |
